Screens from PubChem BioAssay.
MBD2 inh: blocks human MBD2 binding to methylated DNA. inhibition, % at 4.4 µM. Q9UBB5. 370,000 compounds, 0.31% hits. TR-FRET, MBD2 binding to methylated oligonucleotide; in the data active means inhibition above about 13%
Neddyl block: cullin neddylation inhibition. AID 651699. 360,000 compounds, 0.58% hits. TR-FRET cullin neddylation, biochemical. calls only at 25 µM. P61081+Q13564; in the data active means inhibition above about 36%
UHRF1 MBD2 ctr: blocks human UHRF1 binding to methylated DNA; Q96T88; UHRF1 binding to methylated oligo, TR-FRET; inhibition, % at 4.4 µM; 370,000 compounds, 0.75% hits;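 further: UHRF1 SRA domain binding a hemimethylated CpG hairpin DNA probe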
UBC13 inh: human UBC13 polyubiquitination inhibition. AID 485273. inhibition, % at 20 µM. UBC13 polyubiquitin chain formation, TR-FRET. 330,000 compounds, 0.47% hits; in the data active means inhibition above about 45%, passing the limit was not always enough
Target sequence (P61088 whole entry, looked up): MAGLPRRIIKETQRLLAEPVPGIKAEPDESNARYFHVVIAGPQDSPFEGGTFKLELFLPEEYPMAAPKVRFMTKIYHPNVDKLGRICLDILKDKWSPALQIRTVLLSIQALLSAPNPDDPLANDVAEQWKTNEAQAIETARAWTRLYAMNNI
UHRF1 ctr MBD2: inhibits human UHRF1 binding to methylated oligonucleotide, MBD2 counter-screen | shares compounds with MBD2 inh | TR-FRET | inhibition, % at 4.4 µM | 1,000 compounds, 25% hits | AID 720530;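 further: UHRF1 SRA domain binding a labeled hemimethylated CpG hairpin DNA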
MBD2 confirm: confirmation of human MBD2-DBD methylated oligonucleotide binding inhibitors; shares compounds with MBD2 inh; TR-FRET MBD2-DBD binding to methylated oligonucleotide; inhibition, % at 4.4 µM; 1,000 compounds, 26% hits; in the data active means inhibition above about 14%
Each line names hits and unclear results; the compound was inactive in the other large screens (follow-up assays come after a bar, where shown). In the library only some 1.8% were active in any assay of this set; here they are far more common. Unless noted, no stated cut-off is given here; in the data, active means inhibition above about 21%; inactive means the rest.

CN(C)C(CNC(=O)Cc1cccc(C(F)(F)F)c1)c1ccco1 (centres undefined)	none
CCn1cc(S(=O)(=O)Nc2ccc(Cl)cc2F)cn1	none
COC(=O)C1CN(C2CCCC2)CCS(=O)(=O)N1Cc1cn(Cc2ccc(OC)cc2)nn1 (centres undefined)	MBD2 inh 16 (no result: Neddyl block, UBC13 inh) | UHRF1 ctr MBD2 inactive | MBD2 confirm inactive
O=C(O)c1ccc2nc(-c3ccco3)c(-c3ccco3)nc2c1	MBD2 inh 69.0, UHRF1 MBD2 ctr 92.8 | UHRF1 ctr MBD2 72.7 | MBD2 confirm 22.8
Fc1ccc(COc2cccc(CNCc3ccncc3)c2)cc1	MBD2 inh 38 | UHRF1 ctr MBD2 inactive | MBD2 confirm inactive
CCOc1cccc(=O)c2c(C)n(-c3ccc(C(=O)O)cc3)c(C)c12	MBD2 inh 31, UHRF1 MBD2 ctr 88 | UHRF1 ctr MBD2 inactive | MBD2 confirm inactive
CCO[C@@H]1OC(C(=O)Nc2ccccc2)=C[C@H](C)[C@H]1CCCO	none
O=[N+]([O-])c1ccc(NN=Cc2cc(Br)ccc2O)nc1	MBD2 inh 18 (no result: UBC13 inh) | UHRF1 ctr MBD2 inactive | MBD2 confirm inactive
CCCCN(C(=O)c1cccc(-n2cccc2)c1)c1c(N)n(Cc2ccccc2)c(=O)[nH]c1=O	MBD2 inh 18, UHRF1 MBD2 ctr 33 | UHRF1 ctr MBD2 43 | MBD2 confirm 35
C/C=C(/C)C(=O)Nc1cccc(C2=NOC3(C2)C[C@@H](C(N)=O)N(C(=O)CC)C3)c1 (some centres undefined)	none
CC1=NN(/C(=N\c2nnc(C)s2)Nc2ccc(C(C)(C)C)cc2)[C@H](c2ccc(C)cc2)S1	none
COc1ccc(C(=O)n2cc(C(=O)c3cc(C)ccc3O)cn2)cc1	none
C[C@@H](CO)NC(=O)c1ccc2c3n(nc2c1)-c1ccc(Cl)cc1CO3	none
O=C(O)Cc1ccc(-n2cccc2)cc1	MBD2 inh 14, UHRF1 MBD2 ctr 30 | UHRF1 ctr MBD2 57 | MBD2 confirm 28
O=C(O)c1cc(N2C(=O)CCC2=O)ccc1Cl	MBD2 inh 15 | UHRF1 ctr MBD2 inactive | MBD2 confirm inactive
Cc1nn2c(-c3ccc(Cl)cc3)nnc2s1	MBD2 inh 14 | UHRF1 ctr MBD2 inactive | MBD2 confirm inactive
COc1ccc2c(c1OC)C(=O)N1C2SC[C@H]1C(=O)NC1CCCCC1 (some centres undefined)	none
Cc1ccc(C)c(S(=O)(=O)NNC(=O)Nc2ccccc2Cl)c1	none
CCOC(=O)c1ccc(NC(=O)NC2CCN(CC(=O)NCc3ccc4c(c3)OCO4)CC2)cc1	MBD2 inh 18.6 | UHRF1 ctr MBD2 inactive | MBD2 confirm inactive
Cc1cc(C(=O)N2CCN(c3ncccn3)CC2)cs1	MBD2 inh 17 | UHRF1 ctr MBD2 inactive | MBD2 confirm inactive
CC(C)NC(=O)Cn1c(SCC(=O)c2ccc(F)cc2)nc2ccccc21	MBD2 inh 14, UHRF1 MBD2 ctr 22 | UHRF1 ctr MBD2 inactive | MBD2 confirm inactive
C=CCN(CC=C)Cc1c(O)ccc2c1oc(=O)c1ccccc12	MBD2 inh 13 | UHRF1 ctr MBD2 inactive | MBD2 confirm inactive
O=C(C1COc2ccccc2O1)N1CCN(c2ccc(F)cc2)CC1 (centres undefined)	none
O=C(Nc1cccc(Br)c1)c1cc(=O)c2ccccc2o1	none
Cc1ccc(C(=O)NCc2ccc3c(c2)OCO3)c(Cl)c1	MBD2 inh 15, UHRF1 MBD2 ctr 22 (no result: UBC13 inh) | UHRF1 ctr MBD2 inactive | MBD2 confirm inactive
COC(=O)c1ccc(OC)c(CSc2nnc(COc3ccc(Cl)cc3)o2)c1	MBD2 inh 14 | UHRF1 ctr MBD2 inactive | MBD2 confirm inactive
CCOC(=O)C1CCN(CC(O)COC(CC)c2ccccc2)CC1 (centres undefined)	none
COc1ccc(NC(=O)c2cc(-c3ccc(C)cc3)on2)cc1OC	none
Cc1c(Cl)cnc(NC(=O)COC(=O)C(NC(=O)c2ccco2)C(C)C)c1Cl (centres undefined)	none
COC(=O)C(CCSC)NC(=O)C(NC(=O)C1CCC(C)CC1)C(C)C (centres undefined)	none
COc1ccc2c(c1OC)c(=O)n1c3ccc(OC(C)C(=O)NCCN4CCOCC4)cc3c3ccnc2c31 (centres undefined)	MBD2 inh 36.1, UHRF1 MBD2 ctr 42.9 (not shown: Neddyl block) | UHRF1 ctr MBD2 52.4 | MBD2 confirm 49.6
